# Test results as given in the supplement of paper PMC10338343.
# ± gives the standard deviation.
# How the values were obtained:
# [1] = tested on: MILI (PIWIL2) piRISC loaded with L1MC piRNA (26 nt); experiment: pre-steady-state target cleavage rate (min^-1); guide: L1MC piRNA 5'p-UAACUAAAUACUAUGCAAGCUGUAGG; higher = faster piRNA-guided slicing of the target
# In short: (§1)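 With or without 500 nM GTSF1 partner protein, 1 nM active affinity-purified piRISC carrying one synthetic guide was mixed with 0.1 nM transcribed, DNA-blocked target RNA library in HEPES–potassium acetate buffer at 33 °C for 0–8 or 0–960 min. Uncleaved targets were sequenced and normalised to depth and to weakly complementary targets, three trials were pooled, and k3 was capped at 0.0001 min^-1. The pre-steady-state cleavage rate came from a burst-and-steady-state fit.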
# [2] = tested on: EfPiwi piRISC loaded with L1MC piRNA (26 nt); experiment: pre-steady-state target cleavage rate (min^-1); auxiliary factor: 500 nM Ephydatia muelleri Gtsf1; guide: L1MC piRNA 5'p-UAACUAAAUACUAUGCAAGCUGUAGG; MIWI and MILI are mouse PIWI proteins and EfPiwi is from a freshwater sponge; tags in brackets are library labels; higher = faster piRNA-guided slicing of the target
# In short: as §1
# [3] = auxiliary factor: 500 nM mouse GTSF1
# [4] = auxiliary factor: none (no GTSF1)
Sequence,"pre-steady-state target cleavage rate [1, 3]","pre-steady-state target cleavage rate [1, 4]",pre-steady-state target cleavage rate [2]
UCCUGGAACAGUCUUGCAUAGUAUUUAGUUA,0.26 ± 0.018,0.00993 ± 0.0026,0.00822 ± 0.0027
UCCUGGAACAGCAUGCUUAGUAUUUAGUUA,0.217 ± 0.019,0.005 ± 0.0026,0.00591 ± 0.0025
UCCUGGAUCAGCUUGCAUAGUAUUUAGUUC [g2:g22:cont:t1C],0.235 ± 0.016,0.00817 ± 0.0026,0.0501 ± 0.011
UCCUGGAUCAGGUUGCAUAGUAUUUUGUUA,0.101 ± 0.015,0.00364 ± 0.0028,0.00406 ± 0.0022
UCCUCCUACAGCUUGCAUAGUAUUAUGUUA,0.15 ± 0.025,0.00329 ± 0.0023,0.0049 ± 0.0026
UCCUCCUACUGCUUGCAUAGUAUUUAGUUA,0.27 ± 0.016,0.00899 ± 0.0022,0.0494 ± 0.015
UCCUGGAUCAGCUUGCAUAGUAUUUAGUGA,0.237 ± 0.021,0.006 ± 0.0028,0.0182 ± 0.0068
UCCUGGUUGAGCUUGCAUAGUAUUUAGUAA,0.196 ± 0.022,0.00595 ± 0.0027,0.00604 ± 0.0023
UCCUGGUACUGCAUGCAUAGUAUUUAGUUA,0.222 ± 0.02,0.00932 ± 0.0034,0.0111 ± 0.0032
UCCUCCAACAGCUUGCAUAGUAUUUAGAUA,0.192 ± 0.034,0.00442 ± 0.0025,0.0051 ± 0.0023
UCCUCCUACAGCAACCAUAGUAUUUAGUUA,0.21 ± 0.022,0.00404 ± 0.002,0.00322 ± 0.0025
UCCUGCAUGAGCUUGCAUAGUAUUUAGUUA,0.265 ± 0.019,0.01 ± 0.0025,0.0163 ± 0.0047
UCCUGGAUCAGCAUGCAAAGUAUUUAGUUA,0.098 ± 0.011,0.0074 ± 0.0018,0.0037 ± 0.0031
UCCUCAUACAGCUUGCAUAGUAUUUAGUUA,0.319 ± 0.015,0.0105 ± 0.0029,0.234 ± 0.064
UCCUCCUACAGCUUGCAUAGUAUUUAGAUA,0.205 ± 0.035,0.00357 ± 0.003,0.00505 ± 0.0025
UCCUCACUACAGCUUGCAUAGUAUUUAGUUA,0.259 ± 0.022,0.00971 ± 0.0027,0.0191 ± 0.0067
UCCUGGAUCAGCUAGCAUAGUAAUUAGUUA,0.152 ± 0.015,0.00502 ± 0.0022,0.00458 ± 0.0024
UCCUCCUACACCUAGCAUAGUAUUUAGUUA,0.205 ± 0.027,0.0056 ± 0.0018,0.00718 ± 0.0027
UCCUCCUACAGCAAGCAUAGUAUUUAGUUA,0.281 ± 0.014,0.00806 ± 0.0019,0.0493 ± 0.018
